The source made the active and inactive calls. Rule for the calls: active = hit-call score of the fitted dose curve at least 0.9, where 1 is the maximum; inactive = score below 0.9.
Experiments:
[1] = read-out: Macrophage colony-stimulating factor (MCSF), CSF1 (gene 1435); experiment: BSK_hDFCGF_MCSF: BioMAP Diversity Plus: hDFCGF Assay for Macrophage colony-stimulating factor (MCSF) Biomarker Activity (AID 2283060); settings: primary human foreskin fibroblasts; actives raise or lower the signal
In short: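 M-CSF levels read by ELISA at 24 h post-dosing in human skin fibroblasts. Parallel cultures stained with SRB assessed cytotoxicity at the same time point; response fitted in both directions against the DMSO baseline.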

[2] = BSK_hDFCGF_SRB: Viability Assessment in the BioMAP Diversity Plus: hDFCGF Assay (AID 2283061); settings: primary human foreskin fibroblasts;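 note: cells exposed to compound for 24 h before the read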
In short: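 Viability was read as total protein: after 10% TCA fixation, wells were stained with 0.1% sulforhodamine B and read at 560 nm. Primary human foreskin fibroblasts were dosed for 24 h, with bidirectional fitting versus DMSO.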

[3] = read-out: TIMP metallopeptidase inhibitor 1 (TIMP1), TIMP1 (gene 7076); experiment: BSK_hDFCGF_TIMP1: BioMAP Diversity Plus: hDFCGF Assay for TIMP metallopeptidase inhibitor 1 (TIMP1) Biomarker Activity (AID 2283062); settings: primary human foreskin fibroblasts; actives raise or lower the signal
In short: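 TIMP-1 measured by ELISA 24 h after chemical dosing of primary human skin fibroblasts, with gain or loss fitted relative to DMSO. Parallel SRB staining (560 nm) monitored overt cytotoxicity.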

[4] = read-out: Monokine induced gamma interferon (MIG), CXCL9 (gene 4283); experiment: BSK_hDFCGF_MIG: BioMAP Diversity Plus: hDFCGF Assay for Monokine induced gamma interferon (MIG) Biomarker Activity (AID 2283063); settings: primary human foreskin fibroblasts; actives raise or lower the signal
In short: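 Human primary foreskin fibroblasts in the hDFCGF system, exposed to test chemical for 24 h; MIG measured by ELISA. Bidirectional curve fitting against DMSO negative control as activity baseline.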

[5] = read-out: Matrix Metallopeptidase 1 (MMP1), MMP1 (gene 4312); experiment: BSK_hDFCGF_MMP1: BioMAP Diversity Plus: hDFCGF Assay for Matrix Metallopeptidase 1 (MMP1) Biomarker Activity (AID 2283064); settings: primary human foreskin fibroblasts; actives raise or lower the signal
In short: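 ELISA read-out of MMP1 from human foreskin fibroblasts (primary skin cells), 24 h post-dose. Gain or loss of signal was fitted bidirectionally versus DMSO negative control; cytotoxicity was checked by SRB in parallel cultures.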

[6] = read-out: Vascular cell adhesion molecule 1 (VCAM1), VCAM1 (gene 7412); experiment: BSK_hDFCGF_VCAM1: BioMAP Diversity Plus: hDFCGF Assay for Vascular cell adhesion molecule 1 (VCAM1) Biomarker Activity (AID 2283065); settings: primary human foreskin fibroblasts; actives raise or lower the signal;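 for AC50: VCAM-1 protein level quantified by ELISA after 24 h chemical exposure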
In short: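 ELISA readout of VCAM-1 on human dermal fibroblast primary cultures, 24 h after chemical exposure. Gain or loss of signal fitted in both directions against DMSO baseline.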

[7] = read-out: Plasminogen activator inhibitor-1 (PAI1), SERPINE1 (gene 5054); experiment: BSK_hDFCGF_PAI1: BioMAP Diversity Plus: hDFCGF Assay for Plasminogen activator inhibitor-1 (PAI1) Biomarker Activity (AID 2283066); settings: primary human foreskin fibroblasts; actives raise or lower the signal
In short: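 PAI-1 levels in human dermal foreskin fibroblasts were quantified by ELISA 24 h after dosing, with gain or loss analysed against DMSO. Overt cytotoxicity was checked by sulforhodamine B total-protein staining in parallel cultures.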

[8] = read-out: Intercellular Adhesion Molecule 1 (ICAM1), ICAM1 (gene 3383); experiment: BSK_KF3CT_ICAM1: BioMAP Diversity Plus: KF3CT Assay for Intercellular Adhesion Molecule 1 (ICAM1) Biomarker Activity (AID 2283067); settings: primary human keratinocytes with fibroblasts; actives raise or lower the signal
In short: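 Cell-surface ICAM-1 was measured by ELISA 24 h after dosing primary human skin keratinocytes co-cultured with fibroblasts. Parallel SRB staining tracked overt cytotoxicity. Gain or loss of signal was fitted relative to DMSO.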

[9] = read-out: Interferon-gamma inducible Protein 10 (IP10), CXCL10 (gene 3627); experiment: BSK_KF3CT_IP10: BioMAP Diversity Plus: KF3CT Assay for Interferon-gamma inducible Protein 10 (IP10) Biomarker Activity (AID 2283068); settings: primary human keratinocytes with fibroblasts; actives raise or lower the signal
In short: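 KF3CT co-culture (keratinocytes + foreskin fibroblasts), 24 h compound, IP-10 by ELISA; bidirectional fit vs DMSO baseline.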

[10] = BSK_KF3CT_SRB: Viability Assessment in the BioMAP Diversity Plus: KF3CT Assay (AID 2283069); settings: primary human keratinocytes with fibroblasts;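 note: read 24 h after compound addition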
In short: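 SRB read-out at 560 nm (0.1% stain, TCA-fixed cells) gauges overt cytotoxicity in a human skin keratinocyte–fibroblast co-culture 24 h post-dosing. Signal change was fitted bidirectionally relative to DMSO control.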

Measured: AC50

CC(=O)[C@H]1CC[C@H]2[C@@H]3CCC4=CC(=O)CC[C@]4(C)[C@H]3CC[C@]12C
inactive: [1] | [2] | [3] | [4] | [5] | [6] | [7] | [8] | [9] | [10]

COC(=O)CSc1cc(N=c2sc(=O)n3n2CCCC3)c(F)cc1Cl
inactive: [1] | [2] | [3] | [4] | [5] | [6] | [7] | [8] | [9] | [10]

COC(=O)c1ccc(I)cc1S(=O)(=O)NC(=O)Nc1nc(C)nc(OC)n1
inactive: [1] | [2] | [3] | [4] | [5] | [6] | [7] | [8] | [9] | [10]

COC(=O)c1c(Cl)nn(C)c1S(=O)(=O)NC(=O)Nc1nc(OC)cc(OC)n1
active: [9] 20 µM
inactive: [1] | [2] | [3] | [4] | [5] | [6] | [7] | [8] | [10]

CCOC(=O)COc1cc(-n2ncc(C(F)(F)F)c(C)c2=O)c(F)cc1Cl
inactive: [1] | [2] | [3] | [4] | [5] | [6] | [7] | [8] | [9] | [10]

CCOC(=O)NCCOc1ccc(Oc2ccccc2)cc1
active: [1] 23.1 µM
inactive: [2] | [3] | [4] | [5] | [6] | [7] | [8] | [9] | [10]

C#CCOC(=O)[C@@H](C)Oc1ccc(Oc2ncc(Cl)cc2F)cc1
inactive: [1] | [2] | [3] | [4] | [5] | [6] | [7] | [8] | [9] | [10]

O=C(O)C1(C(=O)Nc2ccc(Cl)cc2Cl)CC1
inactive: [1] | [2] | [3] | [4] | [5] | [6] | [7] | [8] | [9] | [10]

C=CCOC(Cn1ccnc1)c1ccc(Cl)cc1Cl (configuration not stated)
inactive: [1] | [2] | [4] | [5] | [6] | [8] | [10]
active: [3] 30 µM | [7] 13.9 µM | [9] 5.07 µM

COC(=O)c1ccccc1C(=O)O
active: [3] 6.58 µM | [9] 10.4 µM
inactive: [1] | [2] | [4] | [5] | [6] | [7] | [8] | [10]

CCCCCCC(C)OC(=O)COc1nc(F)c(Cl)c(N)c1Cl (configuration not stated)
active: [1] 13.8 µM | [2] 14.9 µM | [3] 26 µM | [4] 15 µM | [5] 30.3 µM | [6] 13.4 µM | [7] 25.8 µM | [8] 31.4 µM | [10] 30.4 µM
inactive: [9]

CCCCOCCOCCOCc1cc2c(cc1CCC)OCO2
inactive: [3] | [4] | [6] | [7] | [8] | [9] | [10]
active: [1] 12.9 µM | [2] 25.3 µM | [5] 3.97 µM

CCCCCOC(=O)COc1cc(N2C(=O)C3=C(CCCC3)C2=O)c(F)cc1Cl
inactive: [2] | [3] | [5] | [7] | [8] | [10]
active: [1] 20 µM | [4] 4.64 µM | [6] 14 µM | [9] 31.9 µM

CCCOC(=O)c1ccc(C(=O)OCCC)nc1
inactive: [1] | [2] | [3] | [4] | [5] | [6] | [7] | [8] | [9] | [10]

C[C@]12C[C@H](O)[C@H]3[C@@H](CCC4=CC(=O)CC[C@@]43C)[C@@H]1CC[C@@H]2C(=O)CO
inactive: [2] | [3] | [4] | [6] | [7] | [8] | [9] | [10]
active: [5] 1.4 µM

S=C([S-])NCCNC(=S)[S-].[Mn+2]
inactive: [2] | [3] | [10]
active: [1] 25.8 µM | [4] 32.4 µM | [5] 4.73 µM | [7] 16.4 µM | [9] 27.4 µM

N[C@@H](Cc1cc(I)c(Oc2ccc(O)c(I)c2)c(I)c1)C(=O)O
active: [6] 6.76 µM
inactive: [1] | [2] | [3] | [4] | [5] | [7] | [8] | [9] | [10]

CCC(O)=C1C(=O)CC(C(=O)O)CC1=O (configuration not stated)
inactive: [1] | [2] | [3] | [4] | [5] | [6] | [7] | [8] | [9] | [10]

CCCCOC(=O)[C@@H](C)Oc1ccc(Oc2ccc(C(F)(F)F)cn2)cc1
inactive: [1] | [2] | [3] | [4] | [5] | [6] | [7] | [8] | [9] | [10]
